Hit rate of the full screen: of about 69,000 compounds, about 8,600 (12%) showed an effect of 50% or more. Only a selection was taken, and strong results are over-represented in it overall.
What follows are compounds tested on Plasmodium berghei (assay: Screen against P. berghei liver stage (PbLuc), transformed with Luciferase, at 10uM). Details: tested at 10 uM.
Assay type: functional, HepG2

Row | SMILES | INHIBITION [%]
1 | CCNC(=O)N1CCC(NC(=O)NCCc2cccc(C)c2)C1 (centres undefined) | 77.7
2 | CN(CC(=O)Nc1cc(CC2CCCCC2)n[nH]1)S(C)(=O)=O | -37
3 | CC(=O)NC1CCN(c2cnc(C3CCNCC3)cn2)CC1 | 18.3
4 | COc1ccc(N)c(N2CCN(C(C)=O)CC2)n1 | 42.3
5 | Cc1occc1C(=O)N1C[C@@H]2OCCN(C(C)C)[C@@H]2C1 | 15.9
6 | CN(Cc1ccsc1)C(=O)c1ccc(S(=O)(=O)NC(C)(C)C)cc1 | -61.4
7 | CCc1nc(CN2CCCCC2C(N)=O)cs1 (centres undefined) | -2.43
8 | CC1(c2ncc(CN3CCN(c4ccccn4)CC3)cn2)CCCCO1 (centres undefined) | -16.85
9 | CCC1COCCN1C(=O)NCc1cccc(-c2cnn(C)c2)c1 (centres undefined) | 21.2
10 | Cc1cc(=O)n(CC(=O)NCC2CCCO2)c(-c2cccc(Cl)c2)n1 (centres undefined) | 33.5
11 | Cc1ccoc1C(=O)N1Cc2c(CN3CCCCC3)nn(C)c2C1 | 3.69
12 | O=C(C1CC(F)(F)C1)N1C[C@@H]2CN(CC3CCCC3)CCO[C@@H]2C1 | 20.6
13 | CCc1ccc(-c2cn3c(C(=O)NCC(C)C(=O)NC)csc3n2)cc1 (centres undefined) | -147
14 | O=C(N[C@@H]1CN(Cc2ccc(F)c(F)c2)C[C@H]1O)c1cscn1 | 2.6
15 | O=C(Cn1cnc2cc3c(cc21)OCCCO3)NC1CCCCC1 | 13.7
16 | Cc1ncn(-c2cc(N3CCN(S(C)(=O)=O)CC3)ncn2)c1C | 51.5
17 | O=C(O)c1cccnc1CN1CCCC1CCc1ccccc1 (centres undefined) | 51.2
18 | CC[C@@H](Cn1ncc2ccccc2c1=O)NC(=O)c1cnccn1 | -3.94
19 | CC(=O)NCC1CCN(C(=O)CCOc2ccc(C(C)C)cc2)CC1 | -39.35
20 | CC(C)NC(=O)N1CCN(Cc2ccccn2)CC2(CC(=O)N(C)C2)C1 (centres undefined) | 42.4
21 | CCS(=O)(=O)N1CCc2c(cnc(-c3cccnc3)c2C(=O)O)C1 | -1.26
22 | CCOC1COC2(CCN(Cc3cccc(C)n3)CC2)C1 (centres undefined) | 25.6
23 | CN(Cc1noc(C(C)(C)C)n1)Cc1ccccc1N1CCCCC1 | 90.4
24 | COc1ccc(-c2cc(CN)ccc2F)c(OC)c1OC | 30.9
25 | Cc1nn(C)cc1-c1ccnc(N(C)Cc2noc(C(C)C)n2)n1 | -147
26 | Cc1cc(C)n(CCC(=O)N2CCCC(n3cncn3)C2)n1 (centres undefined) | 64.7

Row | SMILES | INHIBITION [%]
27 | Cc1ccc(C(=O)N2C[C@H](OCC3CCOCC3)[C@H]3OCCC[C@H]32)o1 | -33.9
28 | Cc1ccc(CN2CCCC3(CCCCN3S(C)(=O)=O)C2)s1 (centres undefined) | 14.9
29 | CN1CC2(CCN(C(=O)c3ccc4c(=O)n(C)cnc4c3)C2)OC1=O (centres undefined) | 88.2
30 | Cc1ccsc1CN(Cc1nc2c(cnn2C)c(=O)[nH]1)C(C)C | 31.533
31 | COc1ccccc1OC1(C(=O)O)CCN(c2ncccc2F)CC1 | 30.8
32 | COCCN(Cc1ccoc1)C(=O)c1ccc(Cl)s1 | 25.1
33 | CC(C)CN(Cc1ccccn1)Cc1ccccc1OCC(=O)O | 54.4
34 | Cc1nc(C)c(C(=O)N2CCCC2c2nc(O)cc(C(C)C)n2)s1 (centres undefined) | 13.5
35 | O=C(C1CCCO1)N1CCC2(CC1)COCCN(Cc1cccnc1)C2 (centres undefined) | 12.2
36 | CC1c2ncc(CN3CCN(C)CC3)n2CCN1Cc1ccc(F)cc1 (centres undefined) | 11.5
37 | C[C@@H]1CN(CC(C)(C)N2CCCCC2)C[C@@]1(O)C1CC1 | 31.7
38 | CN(CCn1ccc2ccccc21)C(=O)Cc1n[nH]c(=O)[nH]1 | 5.38
39 | N#Cc1cc(NC(=O)c2ccccn2)ccc1N1CCC(O)CC1 | -5.25
40 | COc1cccc([C@@]2(O)CC[C@@H]3CN(C(=O)c4c[nH]nc4C)C[C@@H]32)c1 | 15.15
41 | CC(C)c1ccc(CN2C(=O)C3(CCNCC3)Nc3ccccc32)cc1 | 80.9
42 | COc1ccc(CC(=O)N2CC[C@@H](OC)[C@@H]2Cc2cccnc2)cc1 | 38.5
43 | COc1ccc(C(=O)Nc2cnn(CCN3CCOCC3)c2)c(O)c1 | 29.5
44 | CC(=O)N1CCc2c(nc(N(C)C)nc2NC(C)Cc2cccs2)C1 (centres undefined) | 78.6
45 | Cc1cc2n(n1)CC(CNC1CCN(Cc3ccccn3)CC1)CN2 (centres undefined) | 50.2
46 | O=C(NCCO)Nc1cccc(Cl)c1SC(F)F | 13
47 | CC(C)n1nnc2c(sc3nc(N4CCOCC4)c4c(c32)CCC4)c1=O | 28.6
48 | CCS(=O)(=O)NC[C@]12COC[C@H]1CN(Cc1cccnc1)C2 | 24.9
49 | Cn1c(Cn2cccn2)nnc1C1CCN(Cc2ccccc2Cl)CC1 | -10.9
50 | O=C(CN1C(=O)c2ccccc2CS1(=O)=O)c1ccc(Cl)cc1 | 55.4
51 | Cc1nc(N2CCC(C)CC2)ncc1-c1cc(O)nc(N2CCCC2)n1 | 53.2
52 | COc1ccc(NC(=O)CCNc2ncccn2)cn1 | 61

Row | SMILES | INHIBITION [%]
53 | CC(C)c1noc(CCCC(=O)NC(C)c2nnc3n2CCC3)n1 (centres undefined) | 50.2
54 | O=C1CC(c2ccncc2)C2(CCN(C(=O)c3ccnnc3)CC2)N1 (centres undefined) | 41.6
55 | CN(Cc1ccc(Cl)s1)C(=O)CN(C)C1CCCc2ccccc21 (centres undefined) | 85.9
56 | CCN1CCC2(CC1)OCCN2C(=O)c1cc(Cl)c(OC)c(Cl)c1 | 59.5
57 | Cc1cc(F)c2c(c1)CCCN2S(=O)(=O)c1ncn(C)c1Cl | 33.7
58 | CCCN(C(=O)c1ccncc1)c1nc2c(s1)CCc1c-2cnn1C | 46
59 | CCc1cc(NCCCOC2CCN(C)CC2)ncn1 | 25.5
60 | Cc1cccnc1NC(=O)c1ccc(F)c(S(=O)(=O)NC2CC2)c1 | 20.9
61 | CN(Cc1cccnc1)C[C@H]1OC[C@@H]2CCN(c3ncccn3)C[C@@H]21 | 14
62 | O=C1NCCCCC1NC(=O)N1CCCc2ccccc21 (centres undefined) | 34.2
63 | CN(C)C(=O)C1OC2(CCN(C(=O)c3ccoc3)CC2)c2ccccc21 (centres undefined) | 22.2
64 | COCCN1CCC2(CC1)CN(C(=O)c1ccccc1)CCO2 | 39.5
65 | CC(C)NC1CCc2c(ccc(=O)n2CCN2CCCC2=O)C1 (centres undefined) | -20.1
66 | Cc1oc(C)c(C(=O)NCc2cccnc2)c1C | -8.75
67 | Cc1ccc(C(=O)NC2CCN(C(C)C)C2)c(=O)[nH]1 (centres undefined) | 20.8
68 | CS(=O)(=O)NCCNC(=O)C1(c2ccc(F)cc2)CC1 | 27.6
69 | O=C(CCc1ccncc1)NCCOc1ncc(Cl)cc1Cl | 3.87
70 | CC(CNc1nccc(C(C)C)n1)Oc1cccnc1 (centres undefined) | 24.3
71 | O=C(COCC(=O)N(c1ccccc1)c1ccccc1)N1CCOCC1 | 13.3
72 | COc1ccc(CNCC2CCN(c3ccccc3OC)C2)cc1O (centres undefined) | -29.1
73 | CC(CC(=O)c1ccccc1)NC(=O)c1ccon1 (centres undefined) | 28.2
74 | O=C([C@H]1C[C@H]2[C@H](CCN2Cc2cccs2)O1)N1CCOCC1 | 24.8
75 | CCc1nnc(CN(C)Cc2cccc(C(=O)Nc3cnn(C)c3)c2)o1 | 28.7
76 | Cc1ncsc1CCNC(=O)Cn1nc(C)n(Cc2ccccc2)c1=O | -171
77 | CC(CNC(=O)CCn1cncn1)N1CCc2ccccc21 (centres undefined) | -7.7
78 | CCOC(=O)[C@H]1CNC[C@@H]1C(=O)OCC | 0.868

Row | SMILES | INHIBITION [%]
79 | CC(CNC1CCN(Cc2ccncc2)CC1)c1ccc(F)cc1F (centres undefined) | -0.275
80 | O=C(Cn1cncn1)NCC1(O)CCCc2ccccc21 (centres undefined) | 10.9
81 | Cc1nc2[nH]cc(C(=O)N3CCCCC3c3ccc(F)cc3)c(=O)n2n1 (centres undefined) | 57.1
82 | CCc1noc(C(C)N2CCN(Cc3noc(C)n3)CC2)n1 (centres undefined) | 61.3
83 | CCOC(=O)Cn1ccc(O)c(Cc2ccc(Cl)cc2Cl)c1=O | 1.95
84 | CCC1C(=O)NCCN1c1ccnc(C(C)(C)C)n1 (centres undefined) | 26.8
85 | O=C(NC[C@]12COC[C@H]1CN(CC1CCOCC1)C2)c1ccco1 | 3.11
86 | CC(=O)N(C)C1CCN(C(=O)c2cccc3c2ccn3C)CC1 | 9.63
87 | Cc1nc(C2CCCN(S(C)(=O)=O)C2)sc1Br (centres undefined) | -7.66
88 | CCn1cc(CN(C)S(=O)(=O)c2ccc(C(C)C)cc2)cn1 | 26.7
89 | CCN(CC1CCCO1)S(=O)(=O)N1CCCCCC1 (centres undefined) | -9.21
90 | Cc1nnc(NC(=O)NC2CCCc3c2cnn3CCO)s1 (centres undefined) | 38
91 | Cc1nc(C(F)(F)F)nc(N2CCC3(CC2)CC(C(=O)O)N(C)C3)c1C (centres undefined) | 47.2
92 | Cc1cnc(C)c(N2CCC(C(=O)O)(n3ccc(C(C)(C)C)n3)CC2)n1 | 3.84
93 | COc1cc(O)ccc1CN1CCN(C2CCc3ccccc3C2)CC1 (centres undefined) | 37.6
94 | CN(C)CC(=O)N1CC2(CCN(C(=O)Nc3ccccc3)C2)C1 | 0.112
95 | Cc1nc(CN2CCN(C(=O)c3ccc(=O)n(C)c3)CC2)cs1 | -15.9
96 | Cc1cc(NC(=O)N2CCCC2C(=O)NC2CC2)c2ncccc2c1 (centres undefined) | 22.6
97 | NS(=O)(=O)CCNC(=O)c1nnn(-c2ccccc2)c1C1CC1 | 56.8
98 | Cn1ccc(CNC(=O)Nc2ccc(S(=O)(=O)C(F)F)cc2)c1 | 30.4
99 | c1coc(CN2C[C@H](OCC3CCOCC3)[C@H]3COC[C@H]32)c1 | 21
100 | CC(=O)c1ccc(C(=O)NCc2cccnc2N2CCCC(O)C2)s1 (centres undefined) | 69.7
101 | CC(C)(Oc1ccc(C(N)=O)cc1)C(=O)N(CCC#N)C1CC1 | 23.3
102 | COc1ccc(C(C)Nc2ncc(C(N)=O)cc2Cl)cc1OC (centres undefined) | -59.5
103 | Cc1ccc(C(C(=O)N(C)CCc2cn[nH]c2)N(C)C)cc1 (centres undefined) | 51.1
104 | COC(=O)[C@H](CCSC)NC(=O)Cn1ccc2c(Cl)cccc21 | 25

Source: ChEMBL document CHEMBL4513216, “Probing the Open Global Health Chemical Diversity Library for Multistage-Active Starting Points for Next-Generation Antimalarials” (ACS Infect Dis, 2020)
